High-throughput results from PubChem BioAssay.
FMDV inh: blocks foot and mouth disease virus. 410,000 compounds, 1.2% hits. Potency, µM (doses to about 57.9 µM), usual class: inhibitors. FMDV antiviral cell-based qHTS. AID 1159524; calls by dose curve; tested in HEK293T cells; note: read-out not given here; nearly all actives have a fitted effect of over 45% in size
HCV inh: blocks hepatitis C virus; Huh7.5.1 HCVcc-Cre infection, luciferase reporter, 44 h; AID 651820; 340,000 compounds, 3.4% hits; Potency, µM (titrated, usually from 41.8 µM), actives largely listed as inhibitors
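After 44 h co-culture of compound, cells and HCVcc-Cre (~0.5 moi), substrate is added for 15 min at room temperature and luciferase measured over 15 sec. Cells were seeded at 1,000/well and pre-cultured 4 h.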
MARV entry inh: inhibitors of Marburg virus binding or cell entry; Potency, µM (doses to about 37.8 µM), hits mostly inhibitors; 300,000 compounds, 1.8% hits; Marburg virus pseudotyped entry inhibition, cell reporter; calls by dose curve; tested in HEK293 cells
HCMV inh: blocks human cytomegalovirus replication; 410,000 compounds, 4.5% hits; activity change, negative = inhibition, % at 57.5 µM; HFF cells, HCMV-luciferase reporter, 72 h; active compounds read low; in the data active = activity change below about -60%; inconclusive = no clear call, values can overlap the other calls; inactive = above about -39%
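Screen run at 2 compound doses on HFFs infected with reporter HCMV, MOI 1 PFU/cell. Luciferase activity from cell lysates at 72 h post infection gave inhibition relative to buffer-only and Salinomycin wells.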
LASV entry inh: inhibitors of Lassa virus binding or cell entry | Potency, µM (highest dose often 37.9 µM), actives largely listed as inhibitors | Lassa virus pseudotype entry inhibition, cell reporter | 300,000 compounds, 1.2% hits | AID 540256; calls by dose curve; tested in HEK293 cells; note: nearly all actives have a fitted effect of over 50% in size
HCV confirm: confirmation of hepatitis C virus inhibitors | HCVcc-Cre infectious virus cell assay, luciferase, inhibition | 640 compounds, 78% hits | Potency, µM (titrated, usually from 41.8 µM), hits mostly inhibitors | shares compounds with HCV inh; note: nearly all actives have a fitted effect of over 80% in size
HCV host tox: toxic to HCV host cells, flagging false HCV inhibitors; Potency, µM (highest dose often 41.8 µM), usual class: inhibitors; 640 compounds, 22% hits; shares compounds with HCV inh; HCV host cell line cytotoxicity counterscreen;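 note: 44 h compound exposure; nearly all actives have a fitted effect of over 55% in size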
Of the large screens only hits and unclear results are named; the others gave an inactive call (follow-up assays come after a bar, where shown). In the library only some 7.9% were active in any assay of this set; here they are far more common. Unless noted, calls come from the whole dose curve; as a rule, active = well fitted curve in the direction sought with a large enough effect; inconclusive = small, poorly fitted or top-dose-only effect, or another doubt; inactive = no such curve, though single readings can be large; an effect the other way counts as inactive or inconclusive.

O=C(Cc1ccc(Cl)cc1Cl)Nc1ccncc1Cl	FMDV inh inconclusive, HCV inh 7.9µM, HCMV inh -90 (no result: MARV entry inh, LASV entry inh) | HCV confirm 7µM | HCV host tox 10µM
COc1ccc(C(=O)C2CCCN(Cc3cccn3-c3ccccn3)C2)cc1F (stereo not drawn)	MARV entry inh inconclusive, LASV entry inh inconclusive
Cc1cc(/C=C(\C#N)C(=O)Nc2ccccc2)c(C)n1-c1ccc2c(c1)OCO2	HCV inh inconclusive, MARV entry inh inconclusive, LASV entry inh inconclusive | HCV confirm 18µM | HCV host tox inactive
COc1ccc2c(c1)[C@@H](NC(=O)OCc1ccccc1)[C@H](C)[C@@H](C(C)C)N2	none (no result: FMDV inh, HCV inh, MARV entry inh, LASV entry inh)
Oc1ccccc1/C=N/Nc1ccccc1	MARV entry inh inconclusive, LASV entry inh inconclusive
CCn1c(SCC(=O)c2ccccc2)nc2c(c1=O)SC(C)C2 (stereo not drawn)	HCV inh inconclusive, LASV entry inh inconclusive | HCV confirm inconclusive | HCV host tox inactive
COC(=O)c1sc(NC(=O)COc2ccccc2C)nc1C	HCV inh inconclusive
Cc1ccc(C(C)NC(=O)c2ccco2)cc1 (stereo not drawn)	HCV inh 6.3µM | HCV confirm inactive | HCV host tox inactive
CCc1ccc(CNC(=O)CCN2C(=O)COc3ccccc32)cc1	none (no result: HCV inh, MARV entry inh)
CSCCC(NC(=O)c1ccccc1Cl)C(=O)N1CCN(C(C)=O)CC1 (stereo not drawn)	none
COc1cc(-c2ccc(Cl)cn2)cc2c1OCCN(S(=O)(=O)C[C@]13CC[C@H](CC1=O)C3(C)C)C2	none (no result: HCV inh, MARV entry inh, HCMV inh, LASV entry inh)
Fc1ccc(Cn2cccc2C2=NC(c3ccccc3)CO2)cc1 (stereo not drawn)	none
CC(C)(C)OC(=O)N/N=C/c1c[nH]c2ccccc12	none
CCN(CC)CCCNC(=O)c1cc(-c2ccc(Cl)cc2)on1	HCV inh 8.9µM, MARV entry inh inconclusive | HCV confirm 22µM | HCV host tox inactive
O=C(OCC12CC3CC(CC(C3)C1)C2)c1ccc(NCc2cc(O)ccc2O)cc1	FMDV inh 18µM, HCV inh 1.6µM, MARV entry inh inconclusive, HCMV inh -77, LASV entry inh 4.5µM | HCV confirm 4µM | HCV host tox 10µM
Cc1ccccc1-c1nc(CN2CCC(C(=O)NCCCN3CC(C)CC(C)C3)CC2)c(C)o1 (stereo not drawn)	HCV inh 1.3µM, MARV entry inh inconclusive, LASV entry inh inconclusive | HCV confirm 1.4µM | HCV host tox inconclusive
Cc1cc(Cl)ccc1OCC(=O)Nc1ccccc1CO	HCV inh 3.2µM, LASV entry inh inconclusive | HCV confirm 7.9µM | HCV host tox inactive
COc1ccc(OC)c(S(=O)(=O)N2CCC(C(=O)Nc3cccc(C)c3C)CC2)c1	none
CCn1nc(NC(=O)c2cccnc2)c2cc3ccccc3nc21	FMDV inh inconclusive, MARV entry inh inconclusive
COc1ccc(C(CC(=O)N2CCCC2)c2c(OC)cc(OC)c3c(-c4ccccc4)cc(=O)oc23)cc1 (stereo not drawn)	HCV inh inconclusive (no result: MARV entry inh, LASV entry inh)
CNCCOc1ccc(Cl)c(Cl)c1	HCV inh inconclusive, MARV entry inh inconclusive | HCV confirm inactive | HCV host tox inactive
CCOC(=O)NN=C1C[C@@H](O)[C@@H](O)[C@@H]2[C@H]3C(=O)N(C4CCCCC4)C(=O)[C@@H]3CC[C@H]12	LASV entry inh inconclusive (no result: FMDV inh, HCV inh, HCMV inh)
OC[C@@H]1CN(Cc2cccc3ccccc23)C[C@H](n2cnc3c(NCc4ccco4)ncnc32)O1	none (no result: HCV inh, MARV entry inh, LASV entry inh)
CCCCN(CC)CCNC(=O)c1cc2c(-c3ccc(Cl)cc3)nn(C)c2s1	HCV inh 2.8µM, MARV entry inh 3.5µM, HCMV inh -100, LASV entry inh inconclusive | HCV confirm 7µM | HCV host tox inactive
S=C(c1ccc(-c2ccc(Cl)c(Cl)c2)o1)N1CCOCC1	HCV inh inconclusive, LASV entry inh inconclusive (no result: FMDV inh, HCMV inh) | HCV confirm 14µM | HCV host tox inactive
Cc1c(C(=O)NCC2COc3ccccc3O2)oc2ccc(S(=O)(=O)N3CCOCC3)cc12 (stereo not drawn)	FMDV inh inconclusive, HCV inh 5.6µM, MARV entry inh inconclusive, LASV entry inh inconclusive | HCV confirm 18µM | HCV host tox inactive
CCN(NC(=O)C(O)(c1ccccc1)c1ccccc1)C(=O)c1ccccc1	none
Cc1c(C(=O)N(C)C)sc2c1c(=O)n(-c1ccc(Cl)cc1)c(=O)n2CC(=O)C(C)(C)C	none (no result: HCV inh, MARV entry inh)
COc1ccc(CN2CCOc3c(O)cc(-c4cc(C)c5ccc(F)cc5n4)cc3C2)c(O)c1	none (no result: HCV inh, MARV entry inh, HCMV inh, LASV entry inh)
Cc1nc(C)n(CC(=O)NCC2Cc3cc(-c4ccsc4)cc(Cl)c3O2)n1 (stereo not drawn)	none (no result: HCV inh, MARV entry inh, HCMV inh, LASV entry inh)
O=C(Nc1cc(Br)ccc1O)c1cnn2c(C(F)F)cc(C3CC3)nc12	HCV inh inconclusive, MARV entry inh inconclusive, LASV entry inh inconclusive | HCV confirm 7µM | HCV host tox inactive
CCc1ccc(NC(=O)CSc2nc3n[nH]c(C)c3c(=N)n2-c2cccc(OC)c2)cc1	HCV inh 7.1µM, MARV entry inh inconclusive, LASV entry inh inconclusive | HCV confirm 14µM | HCV host tox inactive
Cc1ccc(CNC(=O)CCCN2C(=O)CCn3nc(-c4cn(C)c5ccccc45)cc32)cc1	none (no result: HCV inh, MARV entry inh)
COC(=O)c1c(NC(=O)c2ccn(C)n2)sc2c1CCC2	HCV inh 2.8µM (no result: MARV entry inh, LASV entry inh) | HCV confirm 0.89µM | HCV host tox inactive
Cc1ccc(S(=O)(=O)N[C@@H]2COC(=O)[C@@H](C)COC(=O)CC=C[C@H]2C)cc1	none (no result: FMDV inh, HCV inh, HCMV inh, LASV entry inh)
O=C(Nc1ccc(S(=O)(=O)N2CCCC2)cc1)c1ccc(CN2CCc3ccccc3C2)cc1	FMDV inh inconclusive, HCV inh 7.1µM, MARV entry inh inconclusive, LASV entry inh inconclusive (no result: HCMV inh) | HCV confirm 0.63µM | HCV host tox 1µM
CCC(=O)N(Cc1ccco1)c1nc(-c2ccccc2)cs1	HCV inh inconclusive | HCV confirm inconclusive | HCV host tox inactive
Cc1ccc(NC2=C/C(=N\S(=O)(=O)c3cccs3)c3ccccc3C2=O)c(C)c1	FMDV inh 25µM, HCV inh 5.6µM, MARV entry inh inconclusive, LASV entry inh inconclusive (no result: HCMV inh) | HCV confirm 2.5µM | HCV host tox 3.5µM
CCN(CC)C1Oc2cc3c(cc2C(c2cccc(OC)c2O)C1C)OCO3 (stereo not drawn)	none
O=S1(=O)c2ccc(Br)cc2N2CCC[C@@H]2CN1Cc1ccc(Cl)cc1	FMDV inh inconclusive, HCV inh 8.9µM, LASV entry inh inconclusive (no result: MARV entry inh) | HCV confirm inconclusive | HCV host tox inactive
COc1ccc(NC(=O)/C(Cl)=C(/Cl)S(=O)Cc2ccccc2)cn1 (stereo not drawn)	FMDV inh 6.3µM, HCV inh 0.79µM, MARV entry inh inconclusive, HCMV inh -100, LASV entry inh 1.6µM | HCV confirm 6.3µM | HCV host tox 6.3µM
S=C(S)N1CCCC1	HCV inh inconclusive, MARV entry inh inconclusive, LASV entry inh inconclusive | HCV confirm 25µM | HCV host tox 28µM
COc1cc(NC(=O)c2ccc(COc3ccccc3Br)o2)cc(OC)c1OC	HCV inh 5µM, LASV entry inh inconclusive | HCV confirm 11µM | HCV host tox inactive
CC(=O)Nc1ccc(NC(=O)c2ccco2)cc1	LASV entry inh inconclusive
